In the library only some 10% were active in any assay of this set; here they are far more common.
CCT chaperon mod – modulators of cytosolic chaperonin (CCT/TRiC) activity. purified chaperonin ATPase assay, HTRF ADP detection, 30 min. hit rate 0.3% among 360,000. AID 651819. activity change, % (test concentration not listed), hits read low; in the data active means activity change below about -30%
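TRiC (40 or 20 nM final, by batch activity) in 30 mM Tris pH 7.4, 100 mM KCl, 5 mM MgCl2, 1 mM DTT was treated with compound at 76 uM single dose, then 10 uM ATP, 30 min at 37 °C. ADP was read by HTRF Transcreener.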
MmCpn inh – M. maripaludis TRiC chaperonin inhibition | purified Mm-Cpn ATPase, ADP Transcreener TR-FRET | Potency, µM (series often up to 76.9 µM), without a hit: at the top dose activity, negative = inhibition, usual class: inhibitors | hit rate 0.031% among 330,000 | AID 504842; further: potency means the concentration at half of the fitted maximal effect; nearly all actives have a fitted effect of over 80% in size
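ATPase read-out: TR-FRET ADP immunoassay (anti-ADP Eu cryptate vs ADP-d2), ex 320 nm, em 590/665 nm; signal drops as ADP forms. Enzyme 25 nM, ATP 10 uM, 30 min at 37°C after 10 min compound preincubation.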
PLK1 PBD inh – inhibitors of human PLK1 polo-box domain binding; Potency, µM, without a hit: max response, negative = inhibition, usual class: inhibitors; P53350; Plk1 PBD binding of FITC phosphopeptide, fluorescence polarization; hit rate 2.8% among 360,000; further: potency means the concentration at half of the fitted maximal effect; series mostly up to about 57 µM; nearly all actives have a fitted effect of over 65% in size
VDR inhibitor – blocks the human vitamin D receptor. VDR-SRC2-3 peptide fluorescence polarization, 2 h. Potency, µM, for the others: max response, negative = inhibition, usual class: inhibitors. hit rate 0.93% among 400,000; further: potency means the concentration at half of the fitted maximal effect
Target sequence (P11473 whole entry, looked up): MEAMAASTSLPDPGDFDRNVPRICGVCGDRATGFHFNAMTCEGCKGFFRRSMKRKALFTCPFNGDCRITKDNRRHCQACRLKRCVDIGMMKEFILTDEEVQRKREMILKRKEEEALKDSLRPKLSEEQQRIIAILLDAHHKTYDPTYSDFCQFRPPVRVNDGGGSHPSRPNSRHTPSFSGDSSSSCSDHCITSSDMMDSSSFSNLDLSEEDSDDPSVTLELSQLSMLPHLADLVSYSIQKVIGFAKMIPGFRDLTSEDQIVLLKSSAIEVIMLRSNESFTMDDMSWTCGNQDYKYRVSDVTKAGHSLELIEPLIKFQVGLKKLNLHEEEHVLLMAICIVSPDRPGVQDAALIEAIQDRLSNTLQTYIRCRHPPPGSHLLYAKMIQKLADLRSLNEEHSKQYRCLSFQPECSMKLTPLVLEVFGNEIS
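VDR–SRC2-3 interaction, FP format. Cmpds 23 nl via pintool, brief spin, 2 h ambient incubation.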
G9a inh – G9a (human) methyltransferase inhibition; Q96KQ7; G9a H3K9 monomethylation, AlphaScreen, 2 h; Potency, µM (series often up to 102 µM), inactives show at the top dose activity, negative = inhibition, hits mostly inhibitors; hit rate 8.8% among 350,000; further: potency means the concentration at half of the fitted maximal effect; nearly all actives have a fitted effect of over 75% in size
Target sequence (Q96KQ7 913-1193 limits assumed): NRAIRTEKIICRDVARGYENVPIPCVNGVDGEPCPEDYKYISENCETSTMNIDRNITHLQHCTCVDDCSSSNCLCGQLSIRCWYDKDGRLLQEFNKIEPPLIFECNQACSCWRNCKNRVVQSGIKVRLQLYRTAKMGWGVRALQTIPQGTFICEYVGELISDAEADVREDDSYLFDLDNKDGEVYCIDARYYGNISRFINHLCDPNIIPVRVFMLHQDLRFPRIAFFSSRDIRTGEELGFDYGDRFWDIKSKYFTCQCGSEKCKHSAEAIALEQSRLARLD
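Enzyme 20 nM + cpd, 15 min RT; add b-H3K9 pep 500 nM / SAM 20 uM; 2 h RT; anti-H3K9me1 Ab 0.5 ug/mL + SA donor / anti-rabbit acceptor beads 20 ug/mL each, 10 min; AlphaScreen read.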
Sfp inh – blocks B. subtilis Sfp PPTase activity; Biochemical Sfp PPTase activity, qHTS; Q9F4F7; Potency, µM, for inactives: largest response in the series, negative = inhibition, hits mostly inhibitors; hit rate 3.5% among 310,000;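 further: the enzyme is Sfp with the accession as filed and its product quenches rhodamine fluorescence; potency means the concentration at half of the fitted maximal effect; 0% = enzyme reaction without inhibitor and -100% = no enzyme wells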
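Compounds were incubated with enzyme (final 15 nM) for 15 min at room temperature before substrate addition started the reaction. Fluorescence at 525 nm excitation, 598 nm emission was recorded immediately and after 30 minutes.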
* marks the source's active call; other numbers are inactive results; u = inconclusive; x = no result given; [ ] = dose if it differs, or a comment. Unless noted, the call rests on the fitted dose curve; in most records, active means well fitted curve in the direction sought with a large enough effect; inconclusive means small, poorly fitted or top-dose-only effect, or another doubt; inactive means no such curve, though single readings can be large; an effect the other way counts as inactive or inconclusive. Unless noted, on the % scale 0 is the no-effect control and ±100 the full control effect.

SMILES	CCT chaperon mod	MmCpn inh	PLK1 PBD inh	VDR inhibitor	G9a inh	Sfp inh
Cc1ccc2cc(CN(Cc3ccco3)Cc3nnnn3Cc3ccco3)c(=O)[nH]c2c1	x	x	x	-18%	x	x
Cc1ccc2nc(CSc3nnc(NC(=O)C(C)C)s3)cc(=O)n2c1	x	x	x	6%	2%[59 µM]	x
Cc1nc2c(C#N)c[nH]n2c(=O)c1CCO	-3	0%	9.5µM*	28µM*	34%[12.7 µM]	-5%
Cc1ccc(S(=O)(=O)OC[C@@H]2CN3[C@H](c4ccc(Br)cc4)[C@H](C)CC[C@H]3C(=O)O2)cc1	x	x	x	x	x	1%
c1csc(-c2nn3c(C4CCCCC4)nnc3s2)c1	1	x	0%	-17%	x	x
COCC(=O)N1CCC2(CCN(Cc3ccccc3)CC2)CC1	x	x	x	-1%	6%[12.7 µM]	15%
NNc1nc2sc3c(c2c(=O)[nH]1)CCc1ccccc1-3	-4	-7%	-18%	u	u	u
CCN1CCN(c2ccc(S(=O)(=O)N3CCCCC3)cc2NC(=O)Cc2ccc(OC)cc2)CC1	-1	1%	-6%	-6%	-6%[12.7 µM]	6%
CCOc1ccc2oc(C(=O)NCC(c3ccco3)N(C)C)c(C)c2c1 (configuration not stated)	1	1%	-2%	7%	u	x
O=C1CC(N2CCN(c3ccccc3Cl)CC2)C(=O)N1c1ccc(F)cc1 (configuration not stated)	-3	0%	0%	-1%	50µM*	-3%
Cc1cc(-c2ccc(C)c(S(=O)(=O)Nc3ccccc3C(F)(F)F)c2)on1	x	x	x	7%	-25%[59 µM]	x
CC(=O)Nc1ccc(S(=O)(=O)N2C(C)CCCC2C)cc1 (configuration not stated)	-1	0%	2%	7%	56µM*	8%
CC(C)Oc1ccc(C(=O)Nc2ccc(N(C)C)cc2)cc1	-1	1%	-1%	-4%	3.5µM*	-10%
CCCCn1cc(S(=O)(=O)c2ccc(F)cc2)c(=O)c2ccccc21	x	x	x	-12%	9%[59 µM]	x
Cc1nn(-c2ccccc2)c2nc(C3CC3)cc(C(=O)Nc3ccc(F)cc3)c12	x	x	x	14%	5%[59 µM]	x
COc1ccc2cc(C3CC(c4ccco4)=NN3S(=O)(=O)c3ccccc3)c(Cl)nc2c1 (configuration not stated)	-5	-2%	1%	-22%	u	2%
COc1ccc(NCC(=O)N/N=C2\CCc3ccccc32)cc1	0	-1%	-3%	-14%	u	11%
CCOc1cc(CNc2ccc3c(c2)OCCO3)cc(Br)c1OC	-1	-2%	-2%	32%	4µM*	-6%
Cc1nn(-c2ccccc2)c(Cl)c1/C=N/Nc1nc2ccccc2n1C	3	-4%	4%	6%	50µM*	-2%
Nc1ccc(C(=O)Nc2ccccc2C(=O)O)cc1	-3	-3%	-4%	-5%	40µM*	-2%
Cc1oc2ncn(CC(C)C)c(=O)c2c1C(=O)N1CCN(c2cccc(C(F)(F)F)c2)CC1	x	x	x	2%	-21%[59 µM]	x
CC(C)CNC(=O)N1[C@H](c2cccs2)[C@@H](C)C(=O)[C@@H](C)[C@@H]1c1cccs1	x	x	x	5%	-2%[59 µM]	x
Cc1ccc(Cn2c(C(=O)O)c(CNC3CCCCCC3)c3ccc(C)cc32)cc1	x	x	x	2%	-33%[59 µM]	x
O=C1NC(=S)N/C1=C\c1ccc(N2CCOCC2)cc1	1	-4%	3.8µM*	u	u	9%
CCc1ccc(OCC(=O)N/N=C2\CC(=O)c3ccccc32)cc1	x	-6%	x	x	13µM*	-4%
SMILES	CCT chaperon mod	MmCpn inh	PLK1 PBD inh	VDR inhibitor	G9a inh	Sfp inh
O=C1NCCN/C1=C\C(=O)c1ccc(Br)cc1	2	0%	-9%	-9%	50µM*	1%
O=C(COC(=O)c1ccc2ccccc2n1)Nc1ncc(C(F)(F)F)cc1Cl	2	-6%	-6%	-2%	45µM*	4%
CCOc1ccc(C(=O)OC(C)C(=O)N2CCN(Cc3ccccc3)CC2)cc1 (configuration not stated)	-21	-2%	2%	-8%	x	x
Cn1c(=O)c(C(=O)c2ccccc2)c(O)c2ccccc21	1	x	1%	4%	x	x
OC[C@@H](O)[C@@H](O)CCc1ccccc1	x	x	x	5%	x	19%
Cc1ccc(NC(=O)c2sc3nc[nH]c(=O)c3c2C)cc1C	x	x	x	18%	-6%[59 µM]	x
O=C(CCCN1C(=O)/C(=C/c2cccs2)SC1=S)Nc1cccc(O)c1	0	-1%	1%	-3%	28µM*	11%
O=C1CC(c2ccc(O[C@@H]3OC(CO)[C@@H](O)C(O)C3O)cc2)Oc2cc(O)ccc21 (some centres not stated)	x	x	x	-8%	x	2%
c1ccc(CNC2=NCCCC2)cc1	-2	2%	-4%	17%	14µM*	-26%
OCCn1c(-c2ccc(F)cc2)csc1=Nc1ccccc1	-5	2%	-1%	-29%	20µM*	-8%
C[N+](C)(C)CCCN(Cc1ccc2c(c1)OCO2)C(=O)NC1CCCCC1	1	1%	-9%	5%	50µM*	11%
Cc1cccc(NC(=S)N2CCOCC2)c1C	-1	0%	-1%	-7%	9%[59 µM]	71µM*
CC1(OC(=O)c2ccco2)C(=O)C2=COC(C3CC3)=CC2=C(Br)C1=O (configuration not stated)	x	x	x	-12%	x	-26%
O=C1N(C2CCCC2)C[C@@H]2C[C@@H](c3cccn3-c3nccs3)N3CCC[C@@]123	0	-1%	-6%	-24%	50µM*	-8%
COc1ccc(CNc2ccc(C)c(C)c2)cc1	-10	-1%	2%	-7%	45µM*	12%
COc1cc2c(cc1O)CCC1C2CC[C@]2(C)[C@@H](O)CC[C@@H]12 (some centres not stated)	x	x	x	x	40µM*	x
Nc1nc(-c2ccc3c(c2)CCCC3)cs1	0	1%	-17%	10%	18µM*	-2%
Cc1nc2cc(-c3ccccc3)sc2c(=O)n1N	-31*	2%	1%	2%	5%[59 µM]	10%
Cc1ccc(S(=O)(=O)NC(=O)c2cc(C)n(-c3ccccc3)c2C)cc1	0	-1%	-2%	-13%	u	35%
CCOC(=O)c1c(NC(=O)COc2cccc(C(F)(F)F)c2)sc2c1CCC(C)C2 (configuration not stated)	x	x	x	u	10µM*	x

Source: PubChem (National Center for Advancing Translational Sciences (NCATS))
